Source: PubChem BioAssay (NCI)
Several values for one entry are separate records, joined by “and”; a condition that tells them apart may be missing. Equal entries are not always repeated. About 83,000 compounds went through this panel and 20% of them were active in at least one assay; those are over-represented in the sample as a whole.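 A percent growth of 40 corresponds to 60% growth inhibition; 0 means no net growth; -100 means all cells died. Active threshold: below 10.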 Activity calls are given as the source filed them.

The compounds below were run on HL-60(TB) leukemia (assay: NCI-60 one-dose screen, 48 h (100 = growth as untreated, 0 = no growth, -100 = all killed)). Details: 10 µM unless noted.
`Cc1c(C(=O)/C=C/c2csc3ccccc23)[n+](=O)c2ccccc2n1[O-]` was tested, and the growth was 67.7% (inactive). For `COC(=O)c1cc(-c2ccc(OC)cc2)[nH]c1N/N=C/c1c(Cl)cccc1Cl`, the growth was -44.9% (active). `CC1=CCC2CC1C2(C)C` (centres undefined) was tested, and the growth was 105% (inactive) and 92.9% (inactive). For `NC(=O)CSSCC(N)=O`, the growth was 9.36% (active). `O=C(Nc1ccc(Oc2ccc(NC(=O)Nc3ccc([N+](=O)[O-])cc3)cc2)cc1)Nc1ccc([N+](=O)[O-])cc1` was tested, and the growth was -32.6% (active). In the case of `CCOC(=O)c1c(NC(=O)C2CCCCC2C(=O)O)sc2c1CCCC2` (centres undefined), the growth is reported as 102% (inactive). `Cc1cc(C(=O)O)c(N)c(C)n1` was tested, and the growth was 102% (inactive). For `COc1ccc(N2CCC(=O)NC2=S)cc1`, the growth was 101% (inactive). `O=[N+]([O-])c1cccc2cc(S(=O)(=O)O)ccc12` was tested, and the growth was 76.9% (inactive). In the case of `Brc1c(-c2ccncc2)nc2n1CCS2`, the growth is reported as 44.4% (inactive). For `Cc1ccc(-n2c(-c3cc4c([nH]c5ccccc54)c(-c4cccc(O)c4)n3)n[nH]c2=S)cc1`, the growth was 2.59% (active). In the case of `CC(C)[N+](C)(C)CC(O)COc1cccc2ccccc12` (centres undefined), the growth is reported as 126% (inactive). With `COc1ccc(SC2c3cc(OC)c(OC)cc3Oc3nc(N)c(C#N)c(N)c32)cc1` (centres undefined) the growth was -51.5% (active). `C/C(=C\C(=N\N=C(N)N)c1ccc(Cl)cc1)c1ccc(Cl)cc1` was tested, and the growth was -68% (active). In the case of `CC(C)OC(=O)Nn1cnc2ccccc21`, the growth is reported as 96.5% (inactive). In the case of `CN(C)CCOC(=O)C(C)(C)C`, the growth is reported as 89.7% (inactive). In the case of `COc1cccc2c(=O)c3c(sc12)c(N1CCNCC1)nc1ccccc13`, the growth is reported as -52.2% (active). `Nc1ncnc2c1c(-c1ccc(Oc3ccccc3)cc1)nn2C[C@H]1SSC[C@@H]1O` was tested, and the growth was -22.5% (active). For `CCC(C)C1CCC(O)CC1` (centres undefined), the growth was 99.3% (inactive). For `Cc1ccc(C2=Nc3c(N)ncnc3NC(c3ccc4c(c3)OCO4)C2)cc1` (centres undefined), the growth was 33.2% (inactive). For `CC/C=C\C[C@H](O)C/C=C1/C(=O)C(Cl)=C[C@@H]1C/C=C\CCCC(=O)O`, the growth was 19.4% (inactive). `CCC1=C[C@@H]2CN(C1)Cc1c([nH]c3ccccc13)[C@@](C(=O)OC)(c1cc3c(cc1OC)N(C)[C@H]1[C@@](O)(C(=O)OC)[C@H](OC(C)=O)[C@]4(CC)[C@@H]5C[C@@H]5CN5CC[C@]31[C@@H]54)C2` was tested, and the growth was -57.3% (active). In the case of `O=[N+]([O-])c1ccc2c(c1)Cc1cc(F)ccc1-2`, the growth is reported as 114% (inactive). In the case of `OCC(O)C(O)CC1SCCS1` (centres undefined), the growth is reported as 46% (inactive).
